From PubChem BioAssay (NCATS)
Where “and” joins values, the source holds several entries; their conditions need not be identical. Identical values can stand only once. Inconclusive results are not listed. Calls of active or inactive are those of the source. Unless noted, calls follow the shape of the dose curve; as a rule, active = well fitted curve in the direction sought with a large enough effect; inconclusive = small, poorly fitted or top-dose-only effect, or another doubt; inactive = no such curve, though single readings can be large; an effect the other way counts as inactive or inconclusive.

Assays:
[1] = Cell Viability - LYMP1-002 - Assay at 40 hr (AID 994); conditions: LYMP1-002 lymphoblastoid cell viability; series mostly up to 92.2 µM; also: nearly all actives have a fitted effect of over 60% in size; also: potency is read from the fitted curve at half-maximal effect
Procedure, shortened: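 Human lymphoblastoid cells, 2500/well in complete medium, were preincubated 5 hr at 37 C, then exposed to compounds for 40 hr at 37 C. Intracellular ATP was read by CellTiter-Glo luminescence after 30 min at room temperature; AC50 from Hill-equation fits.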

[2] = Cell Viability - Hek293 (AID 427;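 active = compounds whose dose-response curve shows a full or clear partial loss of cell viability, called from curve shape rather than a numeric limit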;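 also: potency is read from the fitted curve at half-maximal effect; cells exposed to compound for 40 hours at 37 °C before reading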); conditions: qHTS
Procedure, shortened: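 qHTS, human embryonic kidney (adenovirus-transformed) cells; 40 hr cpd, 37 °C; CellTiter-Glo ATP luminescence. Norm: DMSO = 0, 100 uM tamoxifen = 100% inhibition. Hill-fit AC50.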

[3] = Cell Viability - HepG2 (AID 433; calls by dose curve;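 also: potency is read from the fitted curve at half-maximal effect; potency for ATP loss meaning cytotoxicity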); conditions: qHTS
Procedure, shortened: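 In this qHTS format, a 40 h, 37 °C compound incubation of HepG2 cells in complete medium precedes a 20 min CellTiter-Glo step at room temperature. Tamoxifen and doxorubicin serve as positive controls; Hill-equation fits yield AC50.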

[4] = Cell Viability - MRC5 (AID 434; calls by dose curve;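 also: potency is read from the fitted curve at half-maximal effect; potency reflects cytotoxicity seen as loss of intracellular ATP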); conditions: MRC5 lung fibroblast viability, qHTS
Procedure, shortened: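 MRC5 normal human lung fibroblasts, 1500 cells/well, exposed to compound for 40 hr at 37 C. Cellular ATP was read by CellTiter-Glo luminescence; data normalized to DMSO and 100 uM tamoxifen, with AC50 from Hill fits.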

[5] = Cell Viability - SK-N-SH (AID 435; calls by dose curve;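 also: potency is read from the fitted curve at half-maximal effect; compound exposure lasted 40 h at 37 °C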); conditions: SK-N-SH neuroblastoma cell viability qHTS
Procedure, shortened: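 Human neuroblastoma line, 40 h exposure at 37 °C, ATP quantified via luciferase luminescence; DMSO and 100 uM tamoxifen define 0 and 100% inhibition for AC50 fitting.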

[6] = Cell Viability - HUV-EC-C (AID 542); conditions: HUV-EC-C endothelial cell viability, qHTS; series mostly up to 92.2 µM; also: % is scaled to controls: 0 for no effect and ±100 for the full control effect; nearly all actives have a fitted effect of over 35% in size
Procedure, shortened: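 HUV-EC-C normal human vascular endothelial cells, 1000 cells/well, pre-incubated 5 hr at 37 °C, then exposed to compounds for 40 hr at 37 °C in complete medium. Viability measured as intracellular ATP by CellTiter-Glo luminescence; AC50 from Hill fits.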

[7] = Cell Viability - Mesenchymal (AID 546); conditions: mesenchymal cells viability, qHTS; series mostly up to 91.7 µM;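 also: cells exposed to compound for 40 hours before reading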
Procedure, shortened: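 Human kidney mesenchymal cells from normal renal glomeruli, 1000 cells/well, rested 5 hr at 37 °C, then treated 40 hr at 37 °C in complete medium. Cellular ATP read by CellTiter-Glo luminescence; AC50 from Hill-equation fits.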

[8] = Cellular Toxicity (caspase-3) HepG2 (AID 654); conditions: HepG2 caspase-3 activation, luminescence, 0% = DMSO only, 100% = tamoxifen; series mostly up to 92.2 µM;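 also: cells exposed to compound for 16 hours before reading; 0% = DMSO alone and 100% = caspase signal from 100 µM tamoxifen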
Procedure, shortened: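 HepG2 cells (1500/well) in complete medium were treated with compounds for 16 hr at 37 °C. Caspase-3/7 activity was then read as luminescence from peptide-aminoluciferin cleavage. AC50 came from Hill fits, normalized to DMSO and 100 uM tamoxifen.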

[9] = Cellular Toxicity (caspase-3) HUV-EC-C (AID 656); conditions: HUV-EC-C cells, caspase-3 activation (apoptosis), vehicle = 0, 100 µM tamoxifen = 100%; series mostly up to 92.2 µM
Procedure, shortened: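 Concentration-dependent caspase 3/7 induction was assessed in HUV-EC-C cells exposed for 16 hours. Data scaled between DMSO and tamoxifen (100 uM) controls.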

[10] = Cellular Toxicity (caspase-3) SHSY5Y (AID 657); conditions: SH-SY5Y caspase-3 activation, DMSO zero, 10 µM staurosporine = 100%; series mostly up to 91.7 µM
Procedure, shortened: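 Readout: caspase-cleaved peptide-aminoluciferin substrate driving luciferase light in SH-SY5Y neuroblastoma cells after 16 h treatment. Response normalized to DMSO and 10 uM staurosporine controls.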

[11] = Cellular Toxicity (caspase-3) BJ (AID 658); conditions: BJ fibroblasts, luminescence, normalized: DMSO 0%, staurosporine 100%; series mostly up to 91.7 µM
Procedure, shortened: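 BJ human foreskin fibroblasts, 1000 cells/well, treated 16 hours at 37 °C in complete medium; caspase 3/7 activity by Caspase-Glo luminescence after 1 hr at room temperature. Normalized to DMSO and 10 uM staurosporine; AC50 from Hill fits.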

[12] = Cellular Toxicity (caspase-3) MRC-5 (AID 659); conditions: MRC-5 cells, luminescence, normalized: DMSO 0%, 10 µM staurosporine 100%; series mostly up to 91.7 µM
Procedure, shortened: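 MRC-5 human normal lung fibroblasts, 1500 cells/well, treated 16 h at 37 °C in complete medium. Caspase 3/7 measured by Caspase-Glo luminescence after 1 h at room temperature. Normalized to DMSO and 10 uM staurosporine; AC50 from Hill fit.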

[13] = Cellular Toxicity (caspase-3) SK-N-SH (AID 661); conditions: SK-N-SH caspase-3 activation, qHTS, DMSO as zero, staurosporine as full; series mostly up to 91.7 µM
Procedure, shortened: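 SK-N-SH human neuroblastoma cells (1500/well) were treated with compounds for 16 hr at 37 °C in complete medium; caspase 3/7 activity was read by Caspase-Glo luminescence. AC50 came from Hill fits of data normalized to DMSO and 10 uM staurosporine.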

[14] = Cellular Toxicity (caspase-3) H-4-II-E (AID 663); conditions: H-4-II-E rat hepatoma, scaled: DMSO 0%, 100 µM tamoxifen 100%; series mostly up to 92.2 µM;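 also: cells exposed to compound for 16 hr before readout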
Procedure, shortened: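 Rat hepatoma H-4-II-E cells (1500/well) plated 5 hr, then exposed to compound titrations for 16 hr at 37 °C. Caspase-Glo 3/7 luminescence read after 20 min at RT; data normalized to DMSO and 100 uM tamoxifen, AC50 from Hill fits.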

[15] = Cellular Toxicity (caspase-3) Hek293 (AID 664); conditions: HEK293 caspase-3 activation, DMSO = 0%, 100 µM tamoxifen = 100%; series mostly up to 92.2 µM;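 also: cells exposed to compound for 16 h at 37 °C before readout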
Procedure, shortened: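 HEK293 cells were exposed to compounds in complete medium for 16 hr at 37 °C, then caspase-3/7 activity was read by Caspase-Glo 3/7 luminescence after 20 min at room temperature. Data normalized to DMSO and 100 uM tamoxifen; AC50 from Hill fits.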

[16] = Cellular Toxicity (caspase-3) N2a (AID 665); conditions: N2a cells, luminescence, normalized: DMSO 0%, 10 µM staurosporine 100%; series mostly up to 92.2 µM;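 also: compound exposure lasted 16 h at 37 °C before readout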
Procedure, shortened: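 Mouse N2a neuroblastoma cells (1500/well) were treated with compounds for 16 h at 37 °C, then caspase-3/7 activity was read by Caspase-Glo luminescence after 1 h at room temperature. Data were normalized to DMSO and 10 uM staurosporine; AC50 from Hill fits.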

[17] = Cellular Toxicity (caspase-3) NIH 3T3 (AID 666); conditions: NIH 3T3 caspase-3 activation, apoptosis/toxicity, 0% DMSO, 100% is 100 µM tamoxifen; series mostly up to 92.2 µM;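 also: 0% = DMSO basal and 100% = 100 µM tamoxifen stimulation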
Procedure, shortened: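 Mouse NIH 3T3 fibroblasts (1000 cells/well) were treated with compound for 16 hr at 37°C in complete medium; caspase-3/7 activity was read by Caspase-Glo luminescence. Normalized to DMSO and 100 uM tamoxifen; AC50 from Hill fits.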

[18] = Cellular Toxicity (caspase-3) Renal Proximal Tubule (AID 667); conditions: renal proximal tubule cells; series mostly up to 91.7 µM;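 also: cells exposed to compound for 16 hours at 37 °C before detection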
Procedure, shortened: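 Caspase-Glo 3/7 read-out, rat primary kidney proximal tubule cells. Compound exposure 16 h, 37 °C; detection after 1 h at RT. Activity scaled to DMSO and 10 uM staurosporine.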

[19] = qHTS assay for small molecule disruptors of the mitochondrial membrane potential - 5 hr assay (AID 651755; calls by dose curve; also: nearly all actives have a fitted effect of over 40% in size; also: potency is read from the fitted curve at half-maximal effect); conditions: JC-1-type ratio dye; series mostly up to 92.2 µM
Procedure, shortened: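 HepG2 cells (2,000/well), attached overnight, exposed to compound 5 hr at 37C, then Mito-MPS dye 30 min. Fluorescence read for monomers (490/535 nm) and aggregates (540/590 nm).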

[20] = molecular target: Peroxisome proliferator-activated receptor alpha (Homo sapiens) (UniProt Q07869); assay: qHTS assay for small molecule agonists of the peroxisome proliferator-activated receptor alpha (PPARalpha) signaling pathway (AID 651778); conditions: PathHunter PPARalpha complementation, chemiluminescence, 6 h; hits give high values; also: % of control where 0% means no effect
Peroxisome proliferator-activated receptor alpha (Homo sapiens), sequence (Q07869 whole entry, looked up, the tested form may be a part): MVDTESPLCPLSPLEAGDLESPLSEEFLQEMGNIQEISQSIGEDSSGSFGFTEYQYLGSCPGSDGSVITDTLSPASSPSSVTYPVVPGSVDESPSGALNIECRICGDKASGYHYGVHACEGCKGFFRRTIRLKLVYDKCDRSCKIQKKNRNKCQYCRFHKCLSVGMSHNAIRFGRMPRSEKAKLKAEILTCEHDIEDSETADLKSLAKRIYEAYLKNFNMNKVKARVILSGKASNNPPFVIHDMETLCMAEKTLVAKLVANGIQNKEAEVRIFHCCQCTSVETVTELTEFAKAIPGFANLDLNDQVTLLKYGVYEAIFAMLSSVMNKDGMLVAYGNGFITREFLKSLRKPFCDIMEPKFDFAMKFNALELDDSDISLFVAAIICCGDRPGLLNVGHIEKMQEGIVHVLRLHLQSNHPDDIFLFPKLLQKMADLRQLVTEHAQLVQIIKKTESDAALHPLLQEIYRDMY
Procedure, shortened: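 Enzyme-fragment complementation assay in which ligand-bound PPARalpha translocates and forms an active enzyme that generates chemiluminescence. Cells were plated overnight, exposed to compound for 6 hr at 37 C, and then given detection reagent for 60 min at room temperature.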

Oc1ccccc1O
active: Potency [1] 15.8 µM

c1ccc2c(c1)-c1cccc3cccc-2c13
inactive: Potency [2] > 92 µM | Potency [3] > 92 µM | Potency [4] > 92 µM | Potency [5] > 92 µM | outcome [6] | outcome [7] | outcome [8] | outcome [9] | outcome [10] | outcome [11] | outcome [12] | outcome [13] | outcome [14] | outcome [15] | outcome [16] | outcome [17] | outcome [18] | Potency [1] | Potency [19] | max response [20] -3.35% and -1.28%

c1ccc(Nc2ccc3ccccc3c2)cc1
inactive: Potency [2] > 92 µM | Potency [3] > 92 µM | Potency [4] > 92 µM | Potency [5] > 92 µM | outcome [6] | outcome [7] | outcome [8] | outcome [9] | outcome [10] | outcome [11] | outcome [12] | outcome [13] | outcome [14] | outcome [15] | outcome [16] | outcome [17] | outcome [18] | Potency [1] | max response [20] 18.5% and 8.75%
active: Potency [19] 42.2 µM

CC(=O)/C=C/c1ccccc1
inactive: Potency [2] > 92 µM | Potency [3] > 92 µM | Potency [4] > 92 µM | Potency [5] > 92 µM | outcome [6] | outcome [7] | outcome [8] | outcome [9] | outcome [10] | outcome [11] | outcome [12] | outcome [13] | outcome [14] | outcome [15] | outcome [16] | outcome [17] | outcome [18] | Potency [1] | Potency [19] | max response [20] -5.69%

Oc1ccccc1Cl
inactive: Potency [2] > 92 µM | Potency [3] > 92 µM | Potency [4] > 92 µM | Potency [5] > 92 µM | outcome [6] | outcome [7] | outcome [8] | outcome [9] | outcome [10] | outcome [11] | outcome [12] | outcome [13] | outcome [14] | outcome [15] | outcome [16] | outcome [17] | outcome [18] | Potency [1] | Potency [19] | max response [20] -3.34%

COC1=CC(=O)OC(CCc2ccc3c(c2)OCO3)C1 (stereo not given)
inactive: Potency [2] > 92 µM | Potency [3] > 92 µM | Potency [4] > 92 µM | Potency [5] > 92 µM | outcome [6] | outcome [7] | outcome [8] | outcome [9] | outcome [10] | outcome [11] | outcome [12] | outcome [13] | outcome [14] | outcome [15] | outcome [16] | outcome [17] | outcome [18] | Potency [19] | max response [20] -0.116%

CCOC(=O)c1ccccc1N
inactive: Potency [2] > 92 µM | Potency [3] > 92 µM | Potency [4] > 92 µM | Potency [5] > 92 µM | outcome [6] | outcome [7] | outcome [8] | outcome [9] | outcome [10] | outcome [11] | outcome [12] | outcome [13] | outcome [14] | outcome [15] | outcome [16] | outcome [17] | outcome [18] | Potency [1] | Potency [19] | max response [20] -7.33%

CC(C)COC(=O)c1ccccc1C(=O)OCC(C)C
inactive: Potency [2] > 92 µM | Potency [3] > 92 µM | Potency [4] > 92 µM | Potency [5] > 92 µM | outcome [6] | outcome [7] | outcome [8] | outcome [9] | outcome [10] | outcome [11] | outcome [12] | outcome [13] | outcome [14] | outcome [15] | outcome [16] | outcome [17] | outcome [18] | Potency [1] | Potency [19] | max response [20] -0.716%
